This passage reports inhibition results from PubChem BioAssay AID2073 (Sanford-Burnham Center for Chemical Genomics, 2009).

About 570 (0.2%) of roughly 290,000 compounds were called active. Not shown: some 1% with an inconclusive outcome. Rule as the data show it: active = inhibition mostly above about 51% (no sharp cut-off); inconclusive = no clear call, values can overlap the other calls; inactive = mostly below about 53%. For the sample, actives were picked, then their nearest neighbours and some compounds at random.

The inhibition is the relative decrease from the control value, in per cent.

The target in this test is Voltage-dependent N-type calcium channel subunit alpha-1B (Homo sapiens) (UniProt Q00975). Nature of the test: inhibitors of Mint1-CaV2.2 protein interaction, biochemical, HTRF (AID 2073). The conditions noted are these: at 20 µM, stronger effect = higher value. A general note: TR-FRET usually uses a lanthanide donor and a delayed reading to cut background.
Where [1] appears, read: measured here: average of repeat tests.

Chain of Voltage-dependent N-type calcium channel subunit alpha-1B (Homo sapiens) (Q00975 whole entry, looked up): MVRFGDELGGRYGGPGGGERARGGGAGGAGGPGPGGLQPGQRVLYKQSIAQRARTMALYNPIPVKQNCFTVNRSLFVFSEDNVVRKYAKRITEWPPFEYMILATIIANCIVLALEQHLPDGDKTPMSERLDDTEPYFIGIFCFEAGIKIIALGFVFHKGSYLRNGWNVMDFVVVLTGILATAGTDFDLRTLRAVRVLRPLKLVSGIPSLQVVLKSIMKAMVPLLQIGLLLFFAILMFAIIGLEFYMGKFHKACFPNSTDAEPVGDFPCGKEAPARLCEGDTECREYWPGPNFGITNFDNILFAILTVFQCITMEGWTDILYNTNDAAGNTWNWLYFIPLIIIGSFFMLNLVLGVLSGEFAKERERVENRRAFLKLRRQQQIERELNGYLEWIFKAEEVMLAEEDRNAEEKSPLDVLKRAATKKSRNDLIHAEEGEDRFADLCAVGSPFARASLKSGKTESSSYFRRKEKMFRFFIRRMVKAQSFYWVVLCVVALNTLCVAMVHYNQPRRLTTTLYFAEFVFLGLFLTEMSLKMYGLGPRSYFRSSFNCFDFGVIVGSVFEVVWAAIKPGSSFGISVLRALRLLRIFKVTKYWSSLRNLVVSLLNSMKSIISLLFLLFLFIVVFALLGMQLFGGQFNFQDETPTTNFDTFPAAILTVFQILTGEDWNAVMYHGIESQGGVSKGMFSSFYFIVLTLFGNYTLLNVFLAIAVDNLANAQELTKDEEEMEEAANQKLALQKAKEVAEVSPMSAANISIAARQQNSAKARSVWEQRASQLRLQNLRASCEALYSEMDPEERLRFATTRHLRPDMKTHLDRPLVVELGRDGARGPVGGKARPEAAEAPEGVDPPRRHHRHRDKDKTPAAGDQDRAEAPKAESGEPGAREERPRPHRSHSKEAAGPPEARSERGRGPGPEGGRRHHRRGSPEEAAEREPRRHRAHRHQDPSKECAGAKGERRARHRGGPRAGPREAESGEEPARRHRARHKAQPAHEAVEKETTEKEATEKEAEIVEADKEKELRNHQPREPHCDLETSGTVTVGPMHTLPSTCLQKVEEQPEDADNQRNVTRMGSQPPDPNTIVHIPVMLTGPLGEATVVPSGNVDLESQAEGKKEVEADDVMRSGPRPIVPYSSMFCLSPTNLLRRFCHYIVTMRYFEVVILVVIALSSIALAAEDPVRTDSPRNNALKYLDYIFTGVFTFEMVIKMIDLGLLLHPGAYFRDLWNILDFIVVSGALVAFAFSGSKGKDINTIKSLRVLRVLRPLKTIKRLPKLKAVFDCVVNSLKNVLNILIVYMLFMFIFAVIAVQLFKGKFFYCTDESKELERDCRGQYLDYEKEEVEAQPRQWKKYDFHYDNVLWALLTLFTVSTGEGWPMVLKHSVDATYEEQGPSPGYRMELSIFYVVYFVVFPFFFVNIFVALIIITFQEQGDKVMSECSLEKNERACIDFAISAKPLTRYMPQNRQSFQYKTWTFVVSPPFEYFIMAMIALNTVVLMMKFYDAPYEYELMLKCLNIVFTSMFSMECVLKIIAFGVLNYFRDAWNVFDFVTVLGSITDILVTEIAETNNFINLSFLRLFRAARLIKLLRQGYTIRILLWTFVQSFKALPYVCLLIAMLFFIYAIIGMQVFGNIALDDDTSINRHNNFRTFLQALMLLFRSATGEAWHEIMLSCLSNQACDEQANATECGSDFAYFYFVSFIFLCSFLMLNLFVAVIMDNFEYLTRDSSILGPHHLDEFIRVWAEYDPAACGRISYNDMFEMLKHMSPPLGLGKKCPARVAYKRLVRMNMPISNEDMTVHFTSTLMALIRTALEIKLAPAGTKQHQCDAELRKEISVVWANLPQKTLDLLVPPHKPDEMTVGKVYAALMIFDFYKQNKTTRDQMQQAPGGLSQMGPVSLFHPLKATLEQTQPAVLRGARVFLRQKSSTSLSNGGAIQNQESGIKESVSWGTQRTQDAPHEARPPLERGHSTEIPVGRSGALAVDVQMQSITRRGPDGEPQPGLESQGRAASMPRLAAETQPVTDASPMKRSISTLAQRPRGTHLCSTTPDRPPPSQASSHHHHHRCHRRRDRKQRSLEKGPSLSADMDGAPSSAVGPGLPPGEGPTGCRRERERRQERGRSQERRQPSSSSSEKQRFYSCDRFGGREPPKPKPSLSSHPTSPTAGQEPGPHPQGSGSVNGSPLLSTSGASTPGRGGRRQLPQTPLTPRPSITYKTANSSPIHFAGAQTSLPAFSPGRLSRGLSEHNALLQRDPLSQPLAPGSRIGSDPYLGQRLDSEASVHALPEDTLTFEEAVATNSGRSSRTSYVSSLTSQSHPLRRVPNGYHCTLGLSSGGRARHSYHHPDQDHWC

As to `COCCCNC(=O)Cn1nnc(-c2ccc(NC(=O)c3ccc(F)cc3)cc2)n1`, the inhibition was 25.2% (inactive). Same read-out and setting: in the case of `CSc1nc(N2CCN(CCO)CC2)c2sc3nc(-c4ccco4)c4c(c3c2n1)CCC4` it was 64% (active); in that of `Cc1cc(C)nc(Nc2ncc(O)n2-c2ccc(C)c(Cl)c2)n1`, 6% (inactive). The same measure, in the same setting: the figure for `CN(Cc1ccccc1F)C(=O)c1ccccc1Sc1ccccc1C#N` is -14.5% (inactive); for `O=c1cc(/N=C/c2coc3c(ccc4ccccc43)c2=O)[nH]c(=S)[nH]1` it is 52.9% (active); for `COc1ccc(OC)c(C(=O)NC(CC(N)=O)c2ccc(NCC3CC3)c([N+](=O)[O-])c2)c1` (configuration not stated) it is -4.2% (inactive). Still for that read-out and setting: in the case of `Cc1ccn2c(Nc3ccccc3)c(-c3ccccn3)nc2c1` it was 21.1% (inactive); in that of `COCCn1c(=NC(=O)c2cc(Cl)sc2Cl)sc2cc(S(N)(=O)=O)ccc21`, 38.7% (inactive); in that of `CCc1c(C(C)S(=O)(=O)c2ccccc2)[nH]c(=O)n1CC` (configuration not stated), -7.8% (inactive). Consider `CC1(C)Cc2nc3sc(C(=O)NCCCO)c(N)c3cc2CS1`, for which the inhibition is 30.6% (inactive). The same measure, in the same setting: the figure for `COc1ccc2nc3ccccc3nc2c1` is 23.5% (inactive); for `Cc1ccc(C(=O)NCCCN2CCOCC2)cc1Cl` it is 4.3% (inactive). The same measure, in the same setting: the figure for `O=C(OCc1cc(=O)n2c(n1)sc1ccccc12)c1ccc(O)cc1O` is 60.2% (active). Still for that read-out and setting: the figure for `NNC(=O)c1cccc(O)c1` is 19.5% (inactive). For `Cc1ccc(C)c(N2CCN(C(=O)c3ccc4nc(-c5ccco5)c(-c5ccco5)nc4c3)CC2)c1`, the inhibition is 56.6% (inactive). Besides, the inhibition under setting [1] was 15.5%. For `COCCCN1C(=O)C(=O)/C(=C(/O)c2ccc(S(=O)(=O)N3CCCCC3)cc2)C1c1ccc(O)cc1` (configuration not stated), the inhibition was 2% (inactive). Same read-out and setting: the figure for `CN(C(=S)Nc1ccc(SC(F)F)cc1)C(c1ccccc1)c1ccccc1` is -7.4% (inactive); for `Cc1c(NC(=O)CN2CCN(c3ccc([N+](=O)[O-])cc3)CC2)c(=O)n(-c2ccccc2)n1C` it is 1.5% (inactive); for `O=[N+]([O-])c1ccc(/C=N\NS(=O)(=O)c2ccc(F)cc2)o1` it is -7% (inactive). The same measure, in the same setting: in the case of `Nc1nc(O)c(N=Nc2ccc(S(N)(=O)=O)cc2)c(=O)[nH]1` it was 50% (active); in that of `CC(C)CCN(C)C1CCN(S(=O)(=O)c2cccc(C(F)(F)F)c2)CC1`, 12.2% (inactive); in that of `NC(=O)C1CCN(CC(=O)c2c[nH]c3ccc(F)cc23)CC1`, 1.6% (inactive).

On to `Cc1ccc(Nc2nc(-c3ccc(S(=O)(=O)N4CCCC4)cc3)cs2)cc1C`, for which the inhibition is 36.3% (inactive). On the same count and under the same terms, in the case of `Clc1ccccc1-c1nnc2sc(-c3ccc(Br)o3)nn12` it was -3.6% (inactive).

`N#CC1=C2SCN(c3ccccc3)CN2C(=O)CC1c1ccccc1Cl` (configuration not stated): the inhibition was 57.1% (inactive). The inhibition under setting [1] was 35.2%.

Take `CCC(C(=O)NC1CC1)n1nc(C)c2c(C)n(-c3ccc(C)cc3)nc2c1=O` (configuration not stated): the inhibition is 9.6% (inactive). Same read-out and setting: the figure for `CN1CCN(C(=O)CN(c2cc(C(F)(F)F)ccc2Cl)S(C)(=O)=O)CC1` is -10.8% (inactive); for `CCOC(=O)c1cnn(-c2nc(-c3ccccc3)nc3c2COC(C)(C)C3)c1N` it is -0.5% (inactive); for `COc1ccc(/C=C2\SC(=N)N(c3nccs3)C2=O)cc1OC` it is 20.5% (inactive). On the same count and under the same terms, the figure for `COC(=O)N1CC(c2ccccc2)CC1=O` (configuration not stated) is -7.4% (inactive); for `Oc1c(Br)cc(/C=N/n2c(-c3ccccc3)n[nH]c2=S)c(O)c1Br` it is -12.3% (inactive); for `CC1(C(=O)N2CC3(CC(c4cccc([N+](=O)[O-])c4)=NO3)C[C@H]2C(=O)NCC(N)=O)CC1` (some centres not stated) it is -4.4% (inactive). In the case of `O=C(COC(=O)CCC(=O)c1cccs1)NCc1ccco1`, the inhibition was 57.8% (active).

For `COc1cc(C(=O)NCCC(=O)NCCCN2CCCCC2)cc(OC)c1OC`, the inhibition was -4% (inactive). For `O=C1CSC(c2ccccc2)N1c1nnc(C23CC4CC(CC(C4)C2)C3)s1` (configuration not stated), the inhibition was 1.5% (inactive). As for `CCOC(=O)N1CCN(c2ccccc2OC)CC1`, the inhibition is -13.4% (inactive). For `Nc1ccc(-c2nc3ccccc3[nH]2)cc1`, the inhibition was 5.5% (inactive). In the case of `O=[N+]([O-])c1cccc(CSc2nnc3ccccn23)c1`, the inhibition was 13.5% (inactive). On the same count and under the same terms, in the case of `CN1CCN(c2ccccc2NC(=O)c2ccc3c(c2)OCCO3)CC1` it was 8.9% (inactive). Still for that read-out and setting: the figure for `O=C(O)c1cc(NCc2cccs2)ccc1N1CCOCC1` is 9.9% (inactive). For the compound `O=S(=O)(c1ccc(Cl)cc1)N1CCCCCC1`, the inhibition was 13.9% (inactive).

With `CCN(CC)c1nc2c3c(nc4c(c3c1C#N)CC(=O)N4c1ccc(Cl)cc1)NC(C)=N2`, the inhibition is 15.5% (inactive). On the same count and under the same terms, in the case of `Cc1oc(-c2ccccc2F)nc1CS(=O)(=O)CC(=O)N1CCCCCC1` it was -4.2% (inactive). Same read-out and setting: the figure for `Nc1ccc(-c2nc3ccc([N+](=O)[O-])cc3[nH]2)cc1` is 13.5% (inactive); for `O=c1nc2c(O)cccn2c2c1c(=O)[nH]c1ccccc12` it is 66.4% (active); for `COC(=O)c1c(NC(=O)COC(=O)c2ccccc2O)sc2c1CCCCC2` it is -3% (inactive). Same read-out and setting: the figure for `NS(=O)(=O)c1ccc(N=Nc2c(O)c(C(=O)O)cc3ccccc23)cc1` is 20.5% (inactive); for `c1coc(C2=Nc3cccc4cccc(c34)N2)c1` it is 54.2% (active).

Take `COc1ccc(NS(=O)(=O)c2cccc(-c3n[nH]c(=S)n3Cc3ccccc3)c2)cc1`: the inhibition was 3.7% (inactive). `CC(C)n1nc(C(=O)N2CCN(S(=O)(=O)c3cccs3)CC2)c2ccccc2c1=O`: the inhibition was -6.3% (inactive). Consider `CCOC(=O)c1cc2c(N)c(C(=O)c3cc(C#N)c(SC)nc3C)sc2nc1C`, for which the inhibition was 8.2% (inactive).

Consider `CCCCc1c(C)c(C#N)c2[nH]c3ccccc3n2c1=O`, for which the inhibition was 16.9% (inactive). Still for that read-out and setting: in the case of `Cc1nc(C)c(C(=O)Nc2ncc([N+](=O)[O-])s2)o1` it was 33.7% (inactive); in that of `CCOc1ccccc1-n1c(SCC(N)=O)nnc1-c1ccccc1`, -2.1% (inactive); in that of `COc1cc(CNc2ccc3[nH]c(=O)[nH]c3c2)ccc1OCC(=O)NC(C)(C)C`, 43.9% (inactive). For the compound `COc1cc(CN(C(=O)c2ccco2)C2CCS(=O)(=O)C2)cc(OC)c1OC` (configuration not stated), the inhibition is 11.2% (inactive). On the same count and under the same terms, the figure for `CCOC(=O)CNc1nc(Cl)nc(N2CCCCC2)n1` is 6.2% (inactive); for `Cc1ccccc1NC(=S)NCc1cccs1` it is 5.6% (inactive). On to `COc1cc2c(cc1NC(=O)C(C)N1CCN(S(=O)(=O)c3ccc(C)c(C)c3)CC1)oc1ccccc12` (configuration not stated), for which the inhibition is 12.7% (inactive). As to `O=C([C@@H]1Cc2ccccc2CN1)N1CCN(Cc2ccccc2)CC1`, the inhibition is 8.9% (inactive). The same measure, in the same setting: the figure for `O=C(Nc1ccc2c(c1)OCCO2)c1cccc(Br)c1` is -4.4% (inactive).

Regarding `CCCN1Cc2cccc(C(=O)NC(CC(=O)OCC)c3ccc(OC(C)C)cc3)c2C1=O` (configuration not stated), the inhibition is -3.9% (inactive). Same read-out and setting: in the case of `CC(C)(C)c1ccc(C(=O)N/N=C/c2ccc(OCCCF)cc2)cc1` it was 21.6% (inactive); in that of `CCOc1ccc(/C=C/C2=Cc3c(sc(NC(=O)CSc4n[nH]c(N)n4)c3C#N)C(C)(C)C2)cc1`, 12.8% (inactive). Same read-out and setting: in the case of `CSCCC(NC(=O)OC(C)(C)C)C(=O)NC(C(=O)NC(CC(C)C)C(N)=O)C(C)C` (configuration not stated) it was 15.6% (inactive); in that of `CSc1nc(C)cc(-n2cc(F)c(=O)[nH]c2=O)n1`, -1.3% (inactive). Same read-out and setting: the figure for `C[C@H]1[C@H](C)CC[C@]2(C(=O)O)CC[C@]3(C)C(=CC[C@@H]4[C@@]5(C)CC[C@H](O)C(C)(C)[C@@H]5CC[C@]43C)[C@H]12` is 41.1% (inactive).

In the case of `CCCCOC(=O)/C(=C/C=C/c1ccccc1)NC(=O)c1ccccc1`, the inhibition is 7.4% (inactive). On the same count and under the same terms, the figure for `COc1ccc(N2C(=O)N(Cc3ccccc3F)c3ccccc3S2(=O)=O)cc1` is -1.5% (inactive); for `CCCCN(C)C(=O)c1c[nH]c2ccc(S(=O)(=O)N3CCOCC3)cc2c1=O` it is 24.6% (inactive); for `Cc1cc(C)c(NC(=O)CSc2nc3ccc(N4C(=O)c5ccccc5C4=O)cc3s2)c(C)c1` it is 55.2% (active). The same measure, in the same setting: the figure for `CC(C)O/C(=N\S(=O)(=O)c1ccc(Cl)cc1)c1ccccc1` is 3.7% (inactive); for `O=C(Nc1cccc(Cl)c1)Nc1nnc(-c2ccncc2)s1` it is 56.2% (active); for `CC(C)CC(=O)Nc1nnc(SCC(=O)NCc2ccc3c(c2)OCO3)s1` it is 6% (inactive).

Regarding `CCc1ccc2[nH]c(=O)c(C(c3nnnn3CC3CCCO3)N3CCCc4ccccc43)cc2c1` (configuration not stated), the inhibition was 73% (inactive). Also, under setting [1], the inhibition stood at 15.4%.

As to `O=C(Nc1ccccc1C(=O)O)c1ccc2c(c1)C(=O)N(c1cccc([N+](=O)[O-])c1)C2=O`, the inhibition was 11.2% (inactive). On the same count and under the same terms, in the case of `O=S1(=O)CCC(n2nccc2-c2ccccc2)C1` (configuration not stated) it was -2.9% (inactive); in that of `COc1cc2ccccc2nn1`, 22.3% (inactive); in that of `COc1ccc(CCNCC(=O)Nc2c(C)cc(C)cc2C)cc1OC`, -6.8% (inactive). The same measure, in the same setting: in the case of `O=C(Nc1ccc2c(c1)nc1n2CCN(C2CCCCC2)C1)c1ccco1` it was 57.2% (active); in that of `O=C1c2ccccc2C(=O)N1OCc1c(F)cccc1Cl`, 16.6% (inactive); in that of `COc1ccccc1-c1nnc(SCC(=O)NCc2cccs2)n1N`, -0.4% (inactive). On the same count and under the same terms, the figure for `CCCCCCc1ccc(N2C[C@H](CCCCC)[C@@H](CC(=O)NCc3ccc(OC)cc3)C2=O)cc1` is 10.1% (inactive); for `CCOc1cc(C2CC(=O)N3CN(C4CCCCC4)CSC3=C2C#N)ccc1O` (configuration not stated) it is 62.4% (active). For `COCCn1c(SCC(=O)Nc2ccc(NC(C)=O)cc2)nc2ccccc2c1=O`, the inhibition was -7.5% (inactive). Regarding `O=C(NN1C(=O)C2CC=C(Cl)CC2C1=O)c1ccncc1` (configuration not stated), the inhibition is 61.5% (active).

With `CC1=CC(C)(C)N(C)C(=O)N1c1ccc(Cl)cc1`, the inhibition was -2.6% (inactive). In the case of `CCCCCCn1c(=O)[nH]c2nc3cc(N)c(C)cc3nc2c1=O`, the inhibition is 4.4% (inactive). With `O=C(Nc1nnc(C2CC2)s1)C1CC(=O)N(c2ccc3c(c2)OCCO3)C1` (configuration not stated), the inhibition was 12.6% (inactive).

Turning to `CC1=C(C(=O)O)N2C(=O)C(NC(=O)c3ccn(C)n3)C2SC1` (configuration not stated), the inhibition is -8.1% (inactive). Still for that read-out and setting: the figure for `CCOC(=O)C1=C(Cc2ccc(C)cc2)C(=O)c2ccccc2C1=O` is 36% (inactive); for `CCC(C)(C)n1nnnc1C(c1cc2ccc(OC)cc2[nH]c1=O)N1CCc2ccccc2C1` (configuration not stated) it is 56.9% (active). For `Cc1ccc(NC(=O)c2nsc(Cl)c2Cl)cc1`, the inhibition was 18.9% (inactive).

For `O=P(c1ccccc1)(c1ccccc1)C(O)c1ccco1` (configuration not stated), the inhibition is -0.2% (inactive). Still for that read-out and setting: in the case of `COc1ccc(Br)cc1C1CC(=O)N2CN(Cc3ccccc3)CSC2=C1C#N` (configuration not stated) it was 93.2% (active); in that of `O=C1C(Cc2ccccc2)NC(=S)N1Cc1ccccc1` (configuration not stated), -4.6% (inactive); in that of `CCOC(=O)C1CCN(C(=O)Nc2ccc3nccnc3c2)CC1`, 24.5% (inactive). Same read-out and setting: in the case of `CCN(CC)CCNC(=O)c1ccc(NC(=O)COc2ccccc2F)cc1` it was -0.2% (inactive); in that of `NNC(=O)c1oc2nc(-c3cccs3)cc(-c3ccco3)c2c1N`, 51.7% (active).
